A number with no mark means an inactive call. For some of these results: Results with a measured potency or affinity are listed apart. Activity calls are given as the source filed them. Unless noted, the rule behind the calls is not given here.

Results on 20 molecules are retold here after PubChem BioAssay.

The nature of assay [1]: antimalarial activity against Dd2 strain (AID 2302;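 active = growth inhibition above 50% at the single 2 µM test dose, taken to imply half-maximal potency below 2 µM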;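 note: 0% = DMSO untreated growth and 100% = chloroquine plus artemisinin killed control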). The note with it: P. falciparum Dd2 in RBCs, LDH growth readout, 72 h; at 2 µM; hits give high values.
Assay [2] is described as follows: HepG2 cytotoxicity, primary screen, cytotoxicity control for P. falciparum antimalarial project, cell-based, ATP luminescence (AID 2303;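 active = inhibition above 50%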;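 note: 0% = DMSO wells and 100% = digitonin-killed cells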). The note with it: HepG2 viability, 24-48 h, at 10 µM, hits give high values.
Assay [3] has as its target L-lactate dehydrogenase (Plasmodium falciparum (isolate CDC / Honduras)) (UniProt Q27743). Briefly: PfLDH activity inhibition – cell lysate, 3D7 strain, counter-screen for P. falciparum growth inhibition project (AID 2304).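 Note: 0% = vehicle and 100% = reference inhibitor.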 The following applies: P. falciparum 3D7 crude extract, LDH APAD/NBT absorbance; at 2 µM; hits give high values. (A counterscreen serves to expose hits that act by an unwanted route or on another target.)

Assay [4] in a line: inhibition of 3D7 malaria parasite growth – strain 3D7 (AID 2306).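 Note: 0% = DMSO wells and 100% = chloroquine plus artemisinin control wells.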 The following applies: P. falciparum 3D7 erythrocytic growth, LDH absorbance, 72 h; at 2 µM; hits give high values.
The target in assay [5] is Calcium-dependent protein kinase 1 (Plasmodium falciparum (isolate 3D7)) (UniProt P62344). The experiment in a line: PfCDPK1 kinase inhibitors, biochemical, TCAMS library (AID 1159585; cut-off not given, nearly all actives have IC50 up to about 0.98 µM;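 note: inhibitors leave more ATP so luminescence rises with inhibition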). The following applies: recombinant PfCDPK1, Kinase-Glo ATP depletion luminescence. In general terms: Kinase-Glo measures the ATP left after a reaction by luminescence.
In assay [6] the target is Plasmodium falciparum protein kinase 6 (PK6, PF3D7_1337100) (UniProt Q8IDW1). Briefly: PfPK6 kinase inhibitors, biochemical, TCAMS library (AID 1159586). The following applies: recombinant PfPK6, Kinase-Glo ATP depletion luminescence.
Assay [7] addresses Protein kinase 7 (PK7), Plasmodium falciparum 3D7 (PF3D7_0213400) (UniProt Q7YTF7). The experiment in a line: inhibition of Plasmodium PK7 catalytic activity – biochemical, TCAMS antimalarial set, Kinase-Glo luminescence (AID 1159587). The following applies: recombinant PfPK7, Kinase-Glo ATP depletion luminescence.
Assay [8] deals with Calcium-dependent protein kinase 4 (Plasmodium falciparum (isolate 3D7)) (UniProt Q8IBS5). The experiment in a line: PfCDPK4 kinase inhibitors, biochemical, TCAMS library (AID 1159588; cut-off not given, nearly all actives have IC50 up to about 0.91 µM). The following applies: recombinant PfCDPK4, Kinase-Glo ATP depletion luminescence.
Chain of Calcium-dependent protein kinase 4 (Plasmodium falciparum (isolate 3D7)) (Q8IBS5 whole entry, looked up): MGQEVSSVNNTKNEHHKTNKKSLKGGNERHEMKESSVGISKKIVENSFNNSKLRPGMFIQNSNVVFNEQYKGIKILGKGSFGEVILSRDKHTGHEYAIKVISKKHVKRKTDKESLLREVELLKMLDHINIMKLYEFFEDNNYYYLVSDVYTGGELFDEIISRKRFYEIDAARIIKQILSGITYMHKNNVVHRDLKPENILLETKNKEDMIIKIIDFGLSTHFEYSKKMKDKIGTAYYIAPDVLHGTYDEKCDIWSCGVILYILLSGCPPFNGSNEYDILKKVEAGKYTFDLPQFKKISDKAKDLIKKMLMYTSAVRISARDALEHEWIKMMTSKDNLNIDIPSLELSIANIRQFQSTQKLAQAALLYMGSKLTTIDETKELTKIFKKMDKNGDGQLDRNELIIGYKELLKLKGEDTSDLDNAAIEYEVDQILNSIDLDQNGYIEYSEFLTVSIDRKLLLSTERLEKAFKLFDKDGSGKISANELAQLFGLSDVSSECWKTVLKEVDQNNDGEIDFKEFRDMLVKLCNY

Chain of Protein kinase 7 (PK7), Plasmodium falciparum 3D7 (PF3D7_0213400) (Q7YTF7 1-343): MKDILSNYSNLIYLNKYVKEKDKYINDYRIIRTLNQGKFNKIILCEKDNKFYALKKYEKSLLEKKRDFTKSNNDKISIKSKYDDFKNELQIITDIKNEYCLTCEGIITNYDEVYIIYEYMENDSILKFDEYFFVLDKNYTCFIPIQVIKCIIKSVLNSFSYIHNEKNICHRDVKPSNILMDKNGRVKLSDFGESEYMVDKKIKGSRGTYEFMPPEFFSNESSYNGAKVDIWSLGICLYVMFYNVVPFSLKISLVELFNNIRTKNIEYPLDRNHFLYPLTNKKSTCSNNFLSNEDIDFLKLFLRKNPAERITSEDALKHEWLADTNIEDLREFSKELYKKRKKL
Chain of Plasmodium falciparum protein kinase 6 (PK6, PF3D7_1337100) (Q8IDW1 1-305): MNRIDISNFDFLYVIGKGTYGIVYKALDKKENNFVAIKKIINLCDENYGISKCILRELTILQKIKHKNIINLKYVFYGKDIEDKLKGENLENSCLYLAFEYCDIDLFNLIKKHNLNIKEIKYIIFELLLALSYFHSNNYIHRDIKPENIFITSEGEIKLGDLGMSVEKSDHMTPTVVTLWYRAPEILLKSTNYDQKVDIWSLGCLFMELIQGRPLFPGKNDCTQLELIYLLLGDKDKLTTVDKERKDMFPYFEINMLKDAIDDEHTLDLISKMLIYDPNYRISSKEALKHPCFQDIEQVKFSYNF
Chain of Calcium-dependent protein kinase 1 (Plasmodium falciparum (isolate 3D7)) (P62344 whole entry, looked up): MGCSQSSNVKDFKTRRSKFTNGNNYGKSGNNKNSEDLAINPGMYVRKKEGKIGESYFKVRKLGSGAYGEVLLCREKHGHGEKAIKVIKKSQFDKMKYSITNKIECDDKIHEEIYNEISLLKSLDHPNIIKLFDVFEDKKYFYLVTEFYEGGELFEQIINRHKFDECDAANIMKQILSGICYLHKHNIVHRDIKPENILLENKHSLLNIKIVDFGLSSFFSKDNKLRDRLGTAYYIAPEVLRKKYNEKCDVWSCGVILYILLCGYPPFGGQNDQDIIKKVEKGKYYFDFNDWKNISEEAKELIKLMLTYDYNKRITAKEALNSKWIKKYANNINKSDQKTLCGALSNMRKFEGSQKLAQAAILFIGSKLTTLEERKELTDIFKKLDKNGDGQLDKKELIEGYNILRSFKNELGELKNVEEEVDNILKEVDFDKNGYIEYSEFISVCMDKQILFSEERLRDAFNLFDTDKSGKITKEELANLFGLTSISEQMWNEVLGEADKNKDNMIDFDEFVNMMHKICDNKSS
Chain of L-lactate dehydrogenase (Plasmodium falciparum (isolate CDC / Honduras)) (Q27743 whole entry, looked up): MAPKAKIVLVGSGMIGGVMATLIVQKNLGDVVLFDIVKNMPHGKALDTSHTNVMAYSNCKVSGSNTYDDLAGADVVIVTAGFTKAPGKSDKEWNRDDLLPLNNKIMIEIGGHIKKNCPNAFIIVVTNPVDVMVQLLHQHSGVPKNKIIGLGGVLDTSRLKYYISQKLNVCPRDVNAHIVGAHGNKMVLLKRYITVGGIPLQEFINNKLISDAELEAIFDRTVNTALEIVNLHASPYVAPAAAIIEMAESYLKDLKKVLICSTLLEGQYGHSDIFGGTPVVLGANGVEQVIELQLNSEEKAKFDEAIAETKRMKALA

For the molecule `c1cc(-c2nc3ccccc3[nH]2)nc(-c2nc3ccccc3[nH]2)c1`, the growth inhibition in assay [1] is 24%; in assay [4] it was 87% (active). The inhibition is 7% in assay [2] and 0% in assay [3]. Also, the result in assay [5], in assay [6], in assay [7] and in assay [8] was inactive.
Consider `CC1(C)N=C(N)NC(Nc2ccc(F)c(F)c2)=N1`, for which the growth inhibition was 1% in assay [1] and 91% (active) in assay [4]. In addition, the inhibition in assay [2] is 59% (active); in assay [3], -10%. Moreover, the result in assay [5], in assay [6], in assay [7] and in assay [8] was inactive.
As to `N=C(N)c1ccc(-c2cc3ccc(C(=N)N)cc3[nH]2)cc1`, the growth inhibition in assay [1] and in assay [4] was 99% (active) each time. For the same molecule, the inhibition is 18% in assay [2] and -2% in assay [3]. The outcome in assay [5], in assay [6], in assay [7] and in assay [8] was inactive.
`Cc1ccccc1CNc1noc(-c2c(-c3ccccc3)noc2C)n1`: the growth inhibition in assay [1] was 70% (active); in assay [4], 94% (active). In addition, the inhibition in assay [2] was -4%; in assay [3] it was -2%. Also, the outcome in assay [5], in assay [6], in assay [7] and in assay [8] was inactive.
`CC(C)C[C@H](NC(=O)c1ccc(OCCN2CCOCC2)cc1)C(=O)NC(/C=N/N1CCCC1=O)C(C)C` (stereo not given in full): the growth inhibition was 81% (active) in assay [1] and 90% (active) in assay [4]. Also, the inhibition in assay [2] was 3%; in assay [3], -2%. Moreover, the outcome in assay [5], in assay [6], in assay [7] and in assay [8] was inactive.
`Cc1ccc(Nc2nccc(NCC(O)c3cccc(C)c3)n2)cc1` (stereo not given): the growth inhibition in assay [1] is 23%; in assay [4], 90% (active). For the same molecule, the inhibition in assay [2] was 22%; in assay [3], 0%. Further, the outcome in assay [5], in assay [6], in assay [7] and in assay [8] was inactive.
On to `c1ccc(COc2ccc(Nc3ncnc4ccc(-c5ccc(CN6CCSCC6)o5)cc34)cc2)cc1`, for which the growth inhibition in assay [1] was 4%; in assay [4], 94% (active). Besides, the inhibition in assay [2] and in assay [3] was 4% in each case. The outcome in assay [5], in assay [6], in assay [7] and in assay [8] was inactive.
As to `CCCCCCc1cc(OC)c(OC)cc1C(C)Nc1ccnc2cc(Cl)ccc12` (stereo not given), the growth inhibition is 79% (active) in assay [1] and 95% (active) in assay [4]. The inhibition is 6% in assay [2] and -4% in assay [3]. Moreover, the outcome in assay [5], in assay [6], in assay [7] and in assay [8] was inactive.
For `c1ccc(CNCc2cccc(-c3ccc(-c4nc5ccccc5[nH]4)cc3)c2)cc1`, the growth inhibition in assay [1] is 39%; in assay [4] it was 97% (active). Besides, the inhibition in assay [2] was 10%; in assay [3], -5%. Further, the outcome in assay [5], in assay [6], in assay [7] and in assay [8] was inactive.
With `O=c1cc(NCCCNCc2ccc(Cl)c(Cl)c2)[nH]c2ccc(Cl)cc12`, the growth inhibition in assay [1] was 54% (active); in assay [4] it was 101% (active). The inhibition in assay [2] is 11%; in assay [3], 1%. Moreover, the outcome in assay [5], in assay [6], in assay [7] and in assay [8] was inactive.
Consider `Fc1cccc(COc2ccc(Nc3ncnc4sc(C#C[C@H]5CC[C@H](CNCC(F)(F)F)N5)cc34)cc2Cl)c1`, for which the growth inhibition in assay [1] was 51% (active); in assay [4] it was 100% (active). Also, the inhibition in assay [2] is 10%; in assay [3] it was -4%. The result in assay [5], in assay [6], in assay [7] and in assay [8] was inactive.
`COc1ccc2c(NN=Cc3cccc(F)c3)ccnc2c1`: the growth inhibition in assay [1] is 95% (active); in assay [4], 101% (active). Moreover, the inhibition is 49% in assay [2] and -5% in assay [3]. Also, the result in assay [5], in assay [6], in assay [7] and in assay [8] was inactive.
As to `c1ccc(-c2cccnn2)cc1`, the growth inhibition is 6% in assay [1] and 98% (active) in assay [4]. Further, the inhibition in assay [2] is -7%; in assay [3] it was 0%. Moreover, the outcome in assay [5], in assay [6], in assay [7] and in assay [8] was inactive.
Turning to `Nc1nc(N)c2c(ccc3nn(C4CCCC4)cc32)n1`, the growth inhibition in assay [1] is 3%; in assay [4] it was 97% (active). The inhibition in assay [2] was 44%; in assay [3], -1%. The outcome in assay [5], in assay [6], in assay [7] and in assay [8] was inactive.
For the molecule `Cc1cccc2[nH]c(=O)c([N+](=O)[O-])c(O)c12`, the growth inhibition was -2% in assay [1] and 95% (active) in assay [4]. Further, the inhibition in assay [2] and in assay [3] was -2% in each case. Moreover, the result in assay [5], in assay [6], in assay [7] and in assay [8] was inactive.
Consider `CC(C)(C)C(=O)Oc1ccc(CC2NCCc3cc(OC(=O)C(C)(C)C)c(OC(=O)C(C)(C)C)cc32)cc1OC(=O)C(C)(C)C` (stereo not given), for which the results for the growth inhibition in assay [1] and in assay [4] were 96% (active) and 97% (active), respectively. Further, the inhibition in assay [2] is 3%; in assay [3], 5%. The result in assay [5], in assay [6], in assay [7] and in assay [8] was inactive.
For `CN(C)CCNC(=O)c1csc(Nc2ccc(Cl)c(Cl)c2)n1`, the growth inhibition in assay [1] and in assay [4] was 100% (active) throughout. In addition, the inhibition was 4% in assay [2] and -3% in assay [3]. In addition, the result in assay [5], in assay [6], in assay [7] and in assay [8] was inactive.
Regarding `COc1cc2nc(NCCn3cccn3)nc(NCCc3ccccc3)c2cc1OC`, the growth inhibition in assay [1] is 100% (active); in assay [4] it was 102% (active). For the same molecule, the figures for the inhibition in assay [2] and in assay [3] were 12% and -3%, respectively. For the same molecule, the result in assay [5], in assay [6], in assay [7] and in assay [8] was inactive.
On to `N#Cc1ccc2c(c1)CN(C1CCC(NC(=O)C3=Cc4cc(Cl)ccc4OC3)CC1)CCC2` (stereo not given), for which the growth inhibition was 8% in assay [1] and 93% (active) in assay [4]. Further, the inhibition in assay [2] is -5%; in assay [3], 2%. Moreover, the outcome in assay [5], in assay [6], in assay [7] and in assay [8] was inactive.
For `CCN1CCN(CCCNc2c3ccc(Cl)cc3nc3ccc(O)cc23)CC1`, the values for the growth inhibition in assay [1] and in assay [4] were 1% and 103% (active), respectively. Besides, the figures for the inhibition in assay [2] and in assay [3] were 32% and -3%, respectively. In addition, the result in assay [5], in assay [6], in assay [7] and in assay [8] was inactive.

Broadly, the inhibition is the relative decrease from the control value, in per cent.
